PubChem BioAssay
The source made the active and inactive calls. Unless noted, no rule for the calls is given here.

Tests used:
[1] = anti-His antibody binders, primary screen, artefact control for SMM control protein annotation, biochemical, small-molecule microarray, 635 nm fluorescence (AID 1128); conditions: anti-His Alexa647 antibody binding, higher = more signal;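 also: score merges feature fluorescence with signal-to-noise for each printed compound spot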
[2] = system: Human papillomavirus type 1a E7 protein (residues 1-88); assay: HPV1a E7 small-molecule binders, primary screen, biochemical, small-molecule microarray, residues 1-88, 635 nm (AID 1129); conditions: small-molecule microarray binding, fluorescence 635 nm; higher = more signal
[3] = molecular target: Focal adhesion kinase 1 (Homo sapiens) (UniProt Q05397); assay: small-molecule microarray binders of FAK, primary screen, biochemical, 635/667 nm fluorescence, BSA, DTT (AID 1130); conditions: PTK2 binding, 635 nm fluorescence, higher = more signal;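 also: composite of spot emission at 667 nm and signal to noise over triplicate slides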
Sequence of Focal adhesion kinase 1 (Homo sapiens) (Q05397 whole entry, looked up): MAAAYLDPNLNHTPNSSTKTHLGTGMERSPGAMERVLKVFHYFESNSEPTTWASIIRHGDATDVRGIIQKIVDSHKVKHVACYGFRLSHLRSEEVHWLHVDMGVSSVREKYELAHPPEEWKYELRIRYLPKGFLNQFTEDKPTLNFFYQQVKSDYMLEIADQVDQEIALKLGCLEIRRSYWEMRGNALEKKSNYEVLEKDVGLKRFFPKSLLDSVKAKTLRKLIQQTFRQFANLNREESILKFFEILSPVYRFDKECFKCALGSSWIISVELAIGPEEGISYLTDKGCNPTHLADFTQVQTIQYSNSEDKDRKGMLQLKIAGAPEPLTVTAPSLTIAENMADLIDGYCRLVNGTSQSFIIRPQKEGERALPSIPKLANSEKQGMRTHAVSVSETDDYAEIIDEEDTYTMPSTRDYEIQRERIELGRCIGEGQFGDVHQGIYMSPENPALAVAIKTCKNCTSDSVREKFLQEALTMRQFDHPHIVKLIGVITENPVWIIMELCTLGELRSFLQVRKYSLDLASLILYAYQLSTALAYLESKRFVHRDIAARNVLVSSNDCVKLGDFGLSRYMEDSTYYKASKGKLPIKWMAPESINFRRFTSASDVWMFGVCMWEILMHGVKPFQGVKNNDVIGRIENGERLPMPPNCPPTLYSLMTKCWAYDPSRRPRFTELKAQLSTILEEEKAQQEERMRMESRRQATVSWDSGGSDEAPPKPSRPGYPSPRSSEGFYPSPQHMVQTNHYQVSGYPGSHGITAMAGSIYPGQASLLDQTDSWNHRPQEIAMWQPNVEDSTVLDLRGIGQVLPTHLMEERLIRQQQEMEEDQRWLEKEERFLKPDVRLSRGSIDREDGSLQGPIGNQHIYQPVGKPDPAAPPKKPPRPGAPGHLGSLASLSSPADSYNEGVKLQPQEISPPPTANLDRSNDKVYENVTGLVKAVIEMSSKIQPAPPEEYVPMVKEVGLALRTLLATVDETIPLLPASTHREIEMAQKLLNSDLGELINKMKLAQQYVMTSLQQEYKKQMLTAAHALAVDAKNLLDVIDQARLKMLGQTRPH

[4] = system: Fibrinogen (Alexa647-labelled); assay: fibrinogen binders on compound microarrays, profiling panel, artefact control for SMM control-protein annotation, biochemical, small-molecule microarray, 635/667 nm fluorescence (AID 1131); conditions: fibrinogen-A647 binding fluorescence, higher = more signal;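 also: z-score merges 667 nm fluorescence with per-spot signal-to-noise over triplicate slides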
[5] = molecular target: Follistatin (Homo sapiens) (UniProt P19883); assay: follistatin binders on small-molecule microarrays, primary screen, biochemical, small-molecule microarray, 635/667 nm fluorescence (AID 1132); conditions: FST binding, 635 nm fluorescence, higher = more signal
Sequence of Follistatin (Homo sapiens) (P19883 whole entry, looked up): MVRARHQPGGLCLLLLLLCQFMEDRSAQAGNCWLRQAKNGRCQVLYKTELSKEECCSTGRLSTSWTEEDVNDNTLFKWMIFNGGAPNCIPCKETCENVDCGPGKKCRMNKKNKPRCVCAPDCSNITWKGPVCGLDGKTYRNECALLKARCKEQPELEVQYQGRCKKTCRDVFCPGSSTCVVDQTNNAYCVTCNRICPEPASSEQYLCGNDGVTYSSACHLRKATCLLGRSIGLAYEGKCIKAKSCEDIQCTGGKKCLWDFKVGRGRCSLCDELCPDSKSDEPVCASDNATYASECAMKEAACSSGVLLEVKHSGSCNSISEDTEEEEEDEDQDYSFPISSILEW

[6] = molecular target: Fibroblast growth factor 2 (Homo sapiens) (UniProt P09038); assay: FGF2 binders on small-molecule microarrays, primary screen, biochemical, small-molecule microarray, 635/667 nm fluorescence (AID 1133); conditions: small-molecule microarray binding, FGF2, fluorescence 635/667; higher = more signal
Sequence of Fibroblast growth factor 2 (Homo sapiens) (P09038 whole entry, looked up): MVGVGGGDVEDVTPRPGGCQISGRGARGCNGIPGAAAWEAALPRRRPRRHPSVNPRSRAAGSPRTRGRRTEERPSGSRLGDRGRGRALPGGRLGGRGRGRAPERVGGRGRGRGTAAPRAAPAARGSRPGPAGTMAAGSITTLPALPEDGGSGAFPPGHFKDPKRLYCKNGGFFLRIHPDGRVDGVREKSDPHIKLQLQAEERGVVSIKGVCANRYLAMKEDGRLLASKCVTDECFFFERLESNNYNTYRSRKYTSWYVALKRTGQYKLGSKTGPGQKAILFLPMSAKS

[7] = mitochondrial membrane potential change in A549 cells, profiling panel, cell-based, JC-1 fluorescence, basal, 24 h, 100 nL (AID 1138); conditions: higher = more signal;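 also: A549 lung adenocarcinoma cells under basal conditions with no added stimulus; test concentration not given here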
[8] = system: Lefty1; assay: Lefty1 binders on small-molecule microarrays, primary screen, biochemical, small-molecule microarray, 635/667 nm fluorescence (AID 1139); conditions: small-molecule microarray binding, fluorescence 635/667; higher = more signal
[9] = system: wheat germ agglutinin (Triticum aestivum), Alexa647-labelled; assay: wheat germ agglutinin binders on compound microarrays, profiling panel, artefact control for SMM control-protein annotation, biochemical, small-molecule microarray, 635/667 nm fluorescence (AID 1140); conditions: WGA-A647 binding, 635 nm fluorescence, higher = more signal;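 also: score merges 667 nm feature emission with signal to noise over triplicate slides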
[10] = molecular target: Luciferin 4-monooxygenase (Photinus pyralis) (UniProt P08659); assay: firefly luciferase enzyme inhibitors, primary screen, biochemical, luminescence, purified enzyme, 2006 set (AID 1141); conditions: SteadyGlo luminescence, 30 min, higher = more signal, called active from +8 up or from −8 down;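 also: cell-free assay with purified firefly luciferase at 100 ng per well in PBS; test concentration not given here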
Sequence of Luciferin 4-monooxygenase (Photinus pyralis) (P08659 whole entry, looked up): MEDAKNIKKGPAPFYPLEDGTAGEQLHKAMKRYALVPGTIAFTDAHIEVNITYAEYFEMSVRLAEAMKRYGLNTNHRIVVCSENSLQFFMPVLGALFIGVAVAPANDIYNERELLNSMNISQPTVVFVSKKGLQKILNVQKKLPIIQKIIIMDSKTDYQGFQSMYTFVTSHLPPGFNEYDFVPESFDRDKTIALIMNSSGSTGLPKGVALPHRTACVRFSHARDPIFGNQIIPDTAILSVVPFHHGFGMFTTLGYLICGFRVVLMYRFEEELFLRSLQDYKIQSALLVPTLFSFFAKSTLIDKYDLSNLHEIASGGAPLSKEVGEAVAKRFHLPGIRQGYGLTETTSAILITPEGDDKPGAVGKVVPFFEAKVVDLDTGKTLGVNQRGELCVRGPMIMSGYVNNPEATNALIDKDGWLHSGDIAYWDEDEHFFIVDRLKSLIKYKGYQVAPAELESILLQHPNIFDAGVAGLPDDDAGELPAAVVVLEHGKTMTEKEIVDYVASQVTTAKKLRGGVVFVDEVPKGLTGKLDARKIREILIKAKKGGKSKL

[11] = system: Wnt5a (protein binding on small-molecule microarray); assay: Wnt5a binders on small-molecule microarray, primary screen, biophysical, 635/667 nm fluorescence (AID 1142); conditions: 635 nm fluorescence, higher = more signal;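 also: fluorescence read at 667 nm with signal to noise per printed feature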
[12] = cell viability in Huh7 cells, primary screen, cytotoxicity control for HCV replication inhibitor project, CellTiter-Glo luminescence, basal, 48 h (AID 1143); conditions: Huh7 HCV replicon, higher = more signal, called active from +8 up or from −8 down;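 also: Huh7 hepatoma cells carrying a hepatitis C replication reporter with no stimulus; test concentration not given here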
[13] = P. aeruginosa biofilm formation inhibitors, primary screen, PAO1 strain, BacTiter-Glo luminescence, LB-PBS (AID 1144); conditions: 12 h, higher = more signal
[14] = CREB reporter modulators without forskolin, primary screen, cell-based, PC12, CRE-LacZ reporter, unstimulated (AID 1145); conditions: no forskolin, luminescence, 4.5 h, higher = more signal, called active from +8 up or from −8 down
[15] = CREB reporter modulators under forskolin, primary screen, cell-based, PC12, CRE-LacZ reporter, forskolin-stimulated (AID 1146); conditions: luminescence, 4.5 h, higher = more signal, called active from +8 up or from −8 down;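 also: PC12 cells with 6xCRE LacZ reporter stimulated by forskolin 10 µM; beta-galactosidase reporter signal reflecting CREB driven transcription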
[16] = molecular target: Streptavidin (Streptomyces avidinii) (UniProt P22629); assay: streptavidin binders on small-molecule microarray, primary screen, artefact control for SMM compound annotation, biophysical, 635/667 nm fluorescence (AID 1147); conditions: streptavidin binding, higher = more signal;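 also: signal reflects streptavidin binding to arrayed compounds as a control protein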
Sequence of Streptavidin (Streptomyces avidinii) (P22629 whole entry, looked up): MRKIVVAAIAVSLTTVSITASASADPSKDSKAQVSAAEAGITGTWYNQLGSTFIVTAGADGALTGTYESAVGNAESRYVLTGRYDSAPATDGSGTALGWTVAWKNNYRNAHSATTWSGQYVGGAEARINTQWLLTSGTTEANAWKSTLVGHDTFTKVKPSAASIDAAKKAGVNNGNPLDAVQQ

[17] = small-molecule binders of probe aInhba, primary screen, biochemical, small-molecule microarray, 635/667 nm fluorescence (AID 1148); conditions: higher = more signal;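 also: score merges 667nm spot fluorescence with signal-to-noise for antibody binding to printed compounds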
[18] = molecular target: Torsin-1A (Homo sapiens) (UniProt O14656); assay: torsin A binders from cell lysate, primary screen, small-molecule microarray, wild-type, 635/667 nm (AID 1149); conditions: COS7 hTOR1A-WT lysate, 635 nm fluorescence, higher = more signal
Sequence of Torsin-1A (Homo sapiens) (O14656 whole entry, looked up): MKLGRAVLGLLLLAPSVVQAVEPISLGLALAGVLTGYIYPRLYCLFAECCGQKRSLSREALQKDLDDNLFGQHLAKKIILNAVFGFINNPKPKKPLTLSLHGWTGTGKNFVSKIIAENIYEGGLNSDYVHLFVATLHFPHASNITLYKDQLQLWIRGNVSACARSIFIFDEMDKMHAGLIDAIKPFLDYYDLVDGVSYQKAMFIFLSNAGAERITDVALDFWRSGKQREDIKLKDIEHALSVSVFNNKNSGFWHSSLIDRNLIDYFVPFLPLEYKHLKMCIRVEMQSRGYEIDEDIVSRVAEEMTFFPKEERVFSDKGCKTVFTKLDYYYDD

[19] = molecular target: Torsin-1A (Homo sapiens) (UniProt O14656); assay: small-molecule binders of mutant TOR1A in lysate, primary screen, cell lysate, small-molecule microarray, COS7 lysate, 635/667 nm fluorescence (AID 1150); conditions: COS7 hTOR1A mutant lysate, 635 nm fluorescence, higher = more signal;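 also: score pools 667 nm emission and signal to noise measuring lysate protein binding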
[20] = system: Sonic hedgehog protein (Shh); assay: small-molecule binders of Shh protein, primary screen, biochemical, small-molecule microarray, 635/667 nm fluorescence (AID 1151); conditions: small-molecule microarray binding, 635 nm fluorescence; higher = more signal;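 also: Shh protein binding to compounds spotted on small-molecule microarray slides; score combines spot fluorescence intensity with signal-to-noise across triplicate slides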

Compound	composite z-score [1]	composite z-score [2]	composite z-score [3]	composite z-score [4]	composite z-score [5]	composite z-score [6]	z-score [7]	composite z-score [8]	composite z-score [9]	z-score [10]	composite z-score [11]	z-score [12]	z-score [13]	z-score [14]	z-score [15]	composite z-score [16]	composite z-score [17]	composite z-score [18]	composite z-score [19]	composite z-score [20]
COC(=O)[C@]1(Cc2ccccc2N=[N+]=[N-])N=C(c2ccc(OCCCO)cc2)O[C@@H]1c1ccccc1CN=[N+]=[N-]	0.335	1.12	2.02	0.206	1.07	1.38	-0.199	0.182	0.0031	-0.232 (inactive)	0.65	-3.74 (inactive)	-0.923 (inactive)	-0.137 (inactive)	0.0992 (inactive)	0.127	0.122	1.12	0.085	0.754
C=CCC(OC(C)=O)[C@@H]1[C@@H](N(Cc2cccc3ccccc23)C(=O)c2ccc(C)cc2)c2cc(OCCCO)ccc2N1C(=O)Cc1ccc2ccccc2c1 (stereo not given in full)	-0.2	-0.0179	0.358	0.535	0.142	-0.0243	1.62	-0.136	-0.0836	-0.667 (inactive)	0.245	-0.72 (inactive)	-0.234 (inactive)	1.46 (inactive)	-0.0127 (inactive)	0.652	-0.101	0.125	-0.564	-0.0314
COc1ccc([Si](C)(C)[C@H]2[C@H](CC(=O)N(CCO)Cc3ccccc3)O[C@@]3(C(=O)N(c4ccccc4)c4ccccc43)[C@@H]2C)cc1	1.2	1.11	0.207	0.743	1.1	0.679	-0.23	0.83	0.135	-0.429 (inactive)	0.318	-7.96 (inactive)	-0.164 (inactive)	16.4 (active)	-3.89 (inactive)	0.862	-0.0986	0.0895	-0.364	1.2
CC(C)c1ccc(NN2C(C(O)C3=C[C@H]4C[C@@H](C3)C4(C)C)C=CC3C(=O)N(c4ccccc4)C(=O)C32)cc1 (stereo not given in full)	0.57	1.07	0.0505	0.953	1.11	0.248	-0.894	0.605	0.632	-1.77 (inactive)	0.747	-0.005 (inactive)	-0.335 (inactive)	0.443 (inactive)	0.551 (inactive)	1.56	0.234	0.281	0.562	-0.0766
CO[C@H]1O[C@H](CO)[C@@H](OC(=O)Nc2ccccc2)[C@@H]2OC(=O)[C@@H](Cc3ccccc3)C/C=C/C[C@H](Cc3ccccc3)C(=O)O[C@@H]12	2.4	0.426	0.348	0.0766	0.661	0.0861	-0.282	0.449	0.95	-0.283 (inactive)	0.129	-0.0611 (inactive)	-0.213 (inactive)	-0.403 (inactive)	-0.656 (inactive)	-0.304	-0.0719	0.433	1.93	0.591
CCCCN1CC=CC23O[C@@H]4C=CCCOC(=O)C4[C@H]2C(=O)N(CCO)[C@@H]3C1=O (stereo not given in full)	-1.17	-0.513	-0.634	0.213	0.407	1.79	-0.9	-0.614	-0.0481	0.421 (inactive)	-0.213	0.142 (inactive)	-0.892 (inactive)	-1.45 (inactive)	-0.34 (inactive)	-0.434	-0.0405	-0.856	-0.508	1.71
CC(=O)NCCCC[C@@H]1NC(=O)[C@H]2C[C@@H](C(=O)O)[C@@H](c3cccc(OCCO)c3)N2C1=O	0.246	1.21	0.398	0.984	1.29	1.12	-0.253	1.13	0.946	0.102 (inactive)	0.847	-0.353 (inactive)	-0.814 (inactive)	1.94 (inactive)	0.0364 (inactive)	1.62	-0.153	1.33	1.24	1.59
[N-]=[N+]=Nc1ccccc1C[C@@]1(C(=O)NCc2ccccc2)N=C(c2ccc(OCCCO)cc2)O[C@@H]1c1ccccc1	1.58	1.22	-0.255	0.695	1.47	0.992	0.945	-0.0651	0.626	-1.39 (inactive)	0.967	-5.24 (inactive)	-1.15 (inactive)	1.4 (inactive)	-1.99 (inactive)	0.877	0.175	0.324	0.506	0.242
COc1c(C)cc(-c2nc(-c3ccccc3)c3c(c2C)CO[Si]3(C(C)C)C(C)C)cc1C	-0.0017	0.223	0.0945	0.42	0.62	0.376	0.87	0.53	-0.0784	0.722 (inactive)	0.302	-0.59 (inactive)	0.306 (inactive)	0.54 (inactive)	0.456 (inactive)	-0.0316	-0.0604	-0.0284	0.0463	0.419
CCOC(=O)C=C1C[C@@H](c2cccc([N+](=O)[O-])c2)O[C@@H](c2cccc([N+](=O)[O-])c2)O1	1.1	1.11	0.867	0.871	0.669	0.715	3.03	0.279	0.697	1.31 (inactive)	0.719	-3.18 (inactive)	0.397 (inactive)	-0.527 (inactive)	-0.495 (inactive)	0.865	0.503	0.167	0.582	0.147
COCCOC(=O)N1C(=O)[C@@]2(c3cc(C#CC4=CCCCC4)ccc31)[C@H](c1ccc(O)cc1)N1[C@H](c3ccccc3)[C@H](c3ccccc3)OC(=O)[C@H]1[C@@H]2C(=O)N1CCc2cc(OC)c(OC)cc2C1	1.38	1.19	0.567	0.789	0.427	0.423	0.273	0.0605	0.726	0.0369 (inactive)	-0.0266	-0.713 (inactive)	0.315 (inactive)	-0.375 (inactive)	0.109 (inactive)	0.112	0.103	0.175	0.893	0.514
